± gives the standard deviation of the averaged measurements. Over roughly 33,000 sequences, “E-score (rank enrichment, -0.5 to 0.5)” has its median near -0.0028; the highest 2% begin near 0.23. The entries come from a sample that favours the highest values as a whole.
The sequences below were run on 2Sb-muMax20 (muMax20 with two 1,3-bis(methyl)benzene Cys staples, A13C/A17C and Q88C/A92C, C-terminal Lys) (assay: PBM 8-mer E-score (E-score (rank enrichment, -0.5 to 0.5)); higher = stronger preferential binding).
Procedure: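 Protein binding microarray (universal PBM chip covering all 10-mers in fixed probe flanks) with chemically synthesized human Max(13-93) bHLH-LZ analogs (not full-length Max) bearing noncanonical residues (hArg, Tha, Aib, Nle at 65) and aromatic Cys staples. Read-out per 8-mer (and its reverse complement): E-score (rank-based enrichment, -0.5 to 0.5) and Z-score of median probe intensity.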

Sequence | PBM 8-mer E-score
AGCACAGA | 0.00824 ± 0.026
GGAACATA | 0.0124 ± 0.063
GTTAATGA | 0.148 ± 0.06
AGTAGAAA | 0.1174 ± 0.00047
ATATAGCA | 0.175 ± 0.016
TCGCCCAA | -0.0719 ± 0.021
GGCTCAAA | -0.232 ± 0.0071
ACCCCCAA | -0.148 ± 0.053
CTATTTCA | 0.135 ± 0.01
AACACAAA | 0.25 ± 0.03
CCCTCCCA | 0.325 ± 0.076
AGGCGGGA | 0.08088 ± 0.00027
GCGTGATA | 0.113 ± 0.028
TACATTAA | 0.25 ± 0.03
CACGTGTA | 0.3871 ± 0.0038
GAAAGCAA | 0.0699 ± 0.014
AAGTATGT | 0.0914 ± 0.0063
AGTGGGAT | 0.293 ± 0.031
CCCATCAA | 0.12 ± 0.019
GCCCCACA | 0.156 ± 0.1
GACAAGTC | -0.141 ± 0.038
GAAAGACC | -0.0392 ± 0.039
ACGTGTAG | -0.0126 ± 0.035
ACTCCCCG | 0.168 ± 0.015
AGCTTAGC | -0.123 ± 0.011

Sequence | PBM 8-mer E-score
GGACACAC | -0.0301 ± 0.051
ACTATATG | 0.143 ± 0.052
ATGGACCG | -0.222 ± 0.029
CCCCCTTC | -0.174 ± 0.065
CCTCCACC | 0.0772 ± 0.089
CGGAATGA | -0.065 ± 0.018
GACGTATA | 0.0136 ± 0.0084
ATGAACGG | -0.111 ± 0.0086
GCAAATCA | -0.0255 ± 0.056
GCACGTCC | -0.139 ± 0.095
ATAATTGA | 0.258 ± 0.029
CTCCCACA | 0.119 ± 0.064
ACGTGCAT | 0.199 ± 0.0073
CATATATA | 0.194 ± 0.0063
CACACTGA | -0.0965 ± 0.055
ACGTGATG | 0.239 ± 0.0046
TATATACA | 0.173 ± 0.0038
CATAATAA | 0.123 ± 0.049
ATGGGGCA | 0.247 ± 0.015
AATACGGA | 0.0895 ± 0.071
GGGGCGTA | 0.15 ± 0.08
AACATATA | 0.237 ± 0.031
AATCCGCA | -0.0479 ± 0.02
CTATATAA | 0.0927 ± 0.03
AACATATC | 0.124 ± 0.0061

Sequence | PBM 8-mer E-score
AAAGGCGA | 0.17 ± 0.0091
ACAGGAGC | -0.00133 ± 0.025
GGCATTAA | -0.00398 ± 0.043
ATCACGTA | 0.163 ± 0.032
ACCACGCA | -0.0882 ± 0.019
CACATTAG | -0.00967 ± 0.014
CAATATGA | 0.159 ± 0.05
AACGTGTC | -0.0169 ± 0.047
GGCTATTA | 0.116 ± 0.04
GAACGTGA | 0.00502 ± 0.1
TCTTTCAA | 0.0646 ± 0.0097
CCGTATGC | -0.07 ± 0.043
GGCTTCAC | -0.204 ± 0.1
AACGAGGA | 0.239 ± 0.015
ACTATAGT | 0.299 ± 0.039
GGCCACAC | -0.0997 ± 0.082
GGCCCACA | -0.0654 ± 0.04
ATGCGGGC | -0.00019 ± 0.029
ATATTAAC | 0.22 ± 0.076
ATCAGCCA | -0.0692 ± 0.065
AAAACTAA | 0.132 ± 0.019
CCGATAGC | -0.195 ± 0.0074
CATCATAA | 0.142 ± 0.0093
AATTAAAT | 0.235 ± 0.011
CGGTATAA | 0.127 ± 0.043

Sequence | PBM 8-mer E-score
AAGGGGCG | 0.0188 ± 0.025
ATTGTACA | 0.241 ± 0.042
ATCAGCCC | 0.231 ± 0.03
AAGCGCTT | 0.309 ± 0.011
AAAAATAT | 0.16 ± 0.01
AATCAAAC | 0.16 ± 0.021
ACTGAGCC | -0.209 ± 0.022
ATCCCCAA | 0.301 ± 0.04
AATTGGAG | 0.0796 ± 0.067
CGATAGAA | 0.0743 ± 0.02
GCCGCCCC | 0.0256 ± 0.14
GGGACCGA | -0.24 ± 0.04
ATAGGGCG | 0.138 ± 0.0092
AGCGATCC | -0.145 ± 0.057
ATTTGTTC | 0.15 ± 0.058
CATCGCGA | 0.056 ± 0.036
CTACATTC | 0.0832 ± 0.066
ATCCCCCC | -0.321 ± 0.063
GAACTAGA | 0.067 ± 0.017
ACCGGGTA | -0.1338 ± 0.00064
CAAGGAGA | -0.121 ± 0.026
GCCGTCAA | -0.0475 ± 0.027
CTGAGTCA | -0.163 ± 0.1
CAAACGGA | -0.0945 ± 0.0024
ATTACCCA | 0.2414 ± 0.0019

Sequence | PBM 8-mer E-score
ACTACACG | 0.0218 ± 0.034
GCTAAAGA | 0.0447 ± 0.088
CACCCAAA | 0.211 ± 0.02
TATAGCGA | 0.0513 ± 0.037
ATGATCAG | -0.0255 ± 0.099
CCCCACAA | 0.264 ± 0.0045
ATTGTATG | 0.172 ± 0.066
ATTCATAG | 0.0979 ± 0.039
CATCCCGG | -0.179 ± 0.11
ATACAACG | 0.252 ± 0.027
TCCCAACA | 0.0292 ± 0.05
GTAAAGTA | 0.262 ± 0.032
CACATTTC | 0.141 ± 0.013
CCGATGCC | -0.029 ± 0.062
AATTGATG | 0.196 ± 0.013
ATCTTAAC | 0.0878 ± 0.048
ACGTTATC | 0.0764 ± 0.057
ATACTTTA | 0.254 ± 0.079
CTAACAAA | 0.144 ± 0.04
GAATAGCA | 0.146 ± 0.046
AATAACCG | 0.0384 ± 0.018
CCAAAACG | -0.0328 ± 0.043
AATTGAAT | 0.229 ± 0.021
CATTATGG | 0.0682 ± 0.009
ACTCTGCT | -0.214 ± 0.017

Sequence | PBM 8-mer E-score
ATGCCATC | 0.134 ± 0.0047
CTCCCCAG | 0.162 ± 0.085
CCCACTCG | -0.168 ± 0.084
CGGTCACG | -0.188 ± 0.076
ACTACTAG | 0.241 ± 0.027
ATATTATA | 0.242 ± 0.052
CACACGTC | -0.172 ± 0.057
ATTATATA | 0.185 ± 0.047
GTTGTCTA | -0.0541 ± 0.029
ATAAATAT | 0.239 ± 0.042
GAAACAAA | 0.301 ± 0.065
AGCCCACG | 0.0705 ± 0.024
CCACGTTA | 0.3181 ± 0.0019
CCAGTAGA | -0.0423 ± 0.068
AGTTAGAA | 0.0284 ± 0.083
AATGCAAG | 0.134 ± 0.016
CTATATAC | 0.214 ± 0.027
ATTCTTTG | 0.0288 ± 0.029
AGTAAGTA | 0.126 ± 0.027
ACTACTAT | 0.173 ± 0.036
ATTAGGTC | 0.0763 ± 0.069
GGATCTAC | -0.141 ± 0.02
GGCTAGCA | 0.0623 ± 0.01
GGTATATA | 0.235 ± 0.013
AAACGTTT | 0.171 ± 0.011

Sequence | PBM 8-mer E-score
AACATATT | 0.2329 ± 0.0015
ATGAGGCA | 0.0329 ± 0.044
ACCCCTTC | 0.328 ± 0.018
CTATATCC | 0.217 ± 0.014
CCTGAGCC | -0.241 ± 0.074
CGTTAACA | 0.0451 ± 0.018
ATGTTAAC | 0.306 ± 0.013
CACCCCTA | 0.228 ± 0.018
CTTCCCGC | 0.0401 ± 0.037
ACATAATC | 0.142 ± 0.023
AAAATGCA | 0.127 ± 0.02
ACTCCCCC | -0.192 ± 0.053
CGCGTCGC | -0.0885 ± 0.02
CATTGGGC | -0.173 ± 0.044
ATGTAGAA | 0.245 ± 0.016
AAACAAAA | 0.133 ± 0.04
AATTTCCC | 0.301 ± 0.032
TTACCCAA | 0.26885 ± 6.4e-05
GCAACACC | 0.0523 ± 0.023
ACGTAGAA | -0.00421 ± 0.0043
AAGACACA | 0.0534 ± 0.033
TGCATTAA | 0.267 ± 0.01
